Assay [1] can be described thus: qHTS of pediatric cancer cell lines to identify multiple opportunities for drug repurposing: Primary screen for OHS-50 cells (AID 1347103). Also: nearly all actives have a fitted effect of over 40% in size. Also: potency is read from the fitted curve at half-maximal effect. In a few lines:
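Cells (500-1,000/well) rested 5 h, then received compounds for 48 h; metabolically active cells were measured by CellTiter-Glo luminescence. Final concentrations spanned up to 46 µM (MIPE, 11-point) or 0.59 nM-46 µM (NPC, 8-point) in primary screens, 11-point in follow-ups.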
(In general: qHTS replaces the single test concentration by a dilution series.)

Assay [2] is described as follows: qHTS of pediatric cancer cell lines to identify multiple opportunities for drug repurposing: Primary screen for RD cells (AID 1347104). Also: nearly all actives have a fitted effect of over 55% in size. Also: potency is read from the fitted curve at half-maximal effect. In a few lines:
(§1)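 Quantitative HTS format: each compound titrated (MIPE 11 points from 0.78 nM, NPC 8 points from 0.59 nM) onto cells plated 5 hours earlier. After 48 h at 37 degrees C, CellTiter-Glo luminescence was recorded.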

Assay [3] can be described thus: qHTS of pediatric cancer cell lines to identify multiple opportunities for drug repurposing: Primary screen for MG 63 (6-TG R) cells (AID 1347105). Also: nearly all actives have a fitted effect of over 50% in size. Also: potency is read from the fitted curve at half-maximal effect. In a few lines: as §1
Assay [4] is described as follows: qHTS of pediatric cancer cell lines to identify multiple opportunities for drug repurposing: Primary screen for control Hh wild type fibroblast cells (AID 1347106).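 Also: series mostly up to about 46 µM; a drop in luminescence marks cytotoxicity and a rise apparent proliferation; nearly all actives have a fitted effect of over 55% in size.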 In a few lines: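 Cells (500-1,000/well) in growth media were settled 5 h at 37 degrees C, then given compounds for 48 h. Viability was read as CellTiter-Glo luminescence. Primary runs used MIPE at 11 points (0.78 nM-46 µM) and NPC at 8 points (0.59 nM-46 µM); follow-ups used 11 points.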

A short description of assay [5]: qHTS of pediatric cancer cell lines to identify multiple opportunities for drug repurposing: Primary screen for Rh30 cells (AID 1347107). Also: nearly all actives have a fitted effect of over 75% in size. Also: potency is read from the fitted curve at half-maximal effect. The method in brief:
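Viability after 48 h compound treatment at 37C, 500-1,000 cells/well, read as ATP luminescence with CellTiter-Glo. Primary screens used 11-point (MIPE, 0.78 nM-46 µM) or 8-point (NPC, 0.59 nM-46 µM) final concentrations; follow-up screens used 11-point dilutions.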

The nature of assay [6]: qHTS of pediatric cancer cell lines to identify multiple opportunities for drug repurposing: Primary screen for Rh41 cells (AID 1347108). Also: nearly all actives have a fitted effect of over 70% in size. Also: potency is read from the fitted curve at half-maximal effect. In a few lines:
as §1

Inconclusive results are not listed. Unmarked numbers belong to inactive results. Activity calls are given as the source filed them. Calls follow the shape of the dose curve; as a rule, active = well fitted curve in the direction sought with a large enough effect; inconclusive = small, poorly fitted or top-dose-only effect, or another doubt; inactive = no such curve, though single readings can be large; an effect the other way counts as inactive or inconclusive.

For the compound `CC1(C)OC(=O)Nc2ccc(Br)cc21`, the Potency entry in assay [1], in assay [2], in assay [3], in assay [4], in assay [5] and in assay [6] was “inactive” throughout.
`CC(C)=CCC/C(C)=C/CC/C(C)=C/CCC(=O)OC/C=C(\C)CCC=C(C)C`: the Potency entry in assay [1], in assay [2], in assay [3], in assay [4] and in assay [5] was “inactive” each time.
As to `C#CC(C)(CC)OC(=O)c1ccccc1C(=O)O` (stereo unspecified), the Potency result in assay [1], in assay [2], in assay [3], in assay [4] and in assay [5] was “inactive” each time.
In the case of `CN1CCCN=C1/C=C/c1cccs1`, the Potency result in assay [1], in assay [2], in assay [3], in assay [4] and in assay [5] was “inactive” each time.
Turning to `COc1ccc(OC(=O)N(CC(=O)O)Cc2ccc(OCCc3nc(-c4ccccc4)oc3C)cc2)cc1`, the Potency result in assay [1], in assay [2], in assay [3], in assay [4], in assay [5] and in assay [6] was “inactive” throughout.
As for `CC(=O)c1cc2ccccc2s1`, the Potency entry in assay [1], in assay [2], in assay [3], in assay [4], in assay [5] and in assay [6] was “inactive” in each case.
Regarding `Cc1cccc(C)c1NC(=O)c1ccc(N)cc1`, the Potency result in assay [1], in assay [2], in assay [3], in assay [4], in assay [5] and in assay [6] was “inactive” throughout.
With `CC(C)(C)c1ccc(C(=O)CCCCl)cc1`, the Potency entry in assay [1], in assay [2], in assay [3], in assay [4], in assay [5] and in assay [6] was “inactive” in each case.
As for `COc1cc(OC)nc(O[C@H](C(=O)O)C(OC)(c2ccccc2)c2ccccc2)n1`, the Potency result in assay [1], in assay [2], in assay [3], in assay [4], in assay [5] and in assay [6] was “inactive” each time.
In the case of `CCCCCN(CCCOC)C(=O)C(CCC(=O)O)NC(=O)c1ccc(Cl)c(Cl)c1` (stereo unspecified), the Potency result in assay [1], in assay [2], in assay [3], in assay [4], in assay [5] and in assay [6] was “inactive” in each case.
With `CN(CC1(C)CCCO1)S(=O)(=O)c1ccc(Cl)c(S(N)(=O)=O)c1` (stereo unspecified), the Potency result in assay [1], in assay [2], in assay [3], in assay [4], in assay [5] and in assay [6] was “inactive” each time.
On to `O=C(O)CCCC[C@@H]1SC[C@@H]2NC(=O)N[C@@H]21`, for which the Potency result in assay [1], in assay [2], in assay [3], in assay [4], in assay [5] and in assay [6] was “inactive” each time.
Take `O=P(O)(O)OCC(O)CO` (stereo unspecified): the Potency result in assay [1], in assay [2], in assay [3], in assay [4], in assay [5] and in assay [6] was “inactive” throughout.
Regarding `CCOC(=O)c1cc(=O)c2c(OCC(COc3cccc4oc(C(=O)OCC)cc(=O)c34)OC(=O)[C@@H](N)CCCCN)cccc2o1`, the Potency entry in assay [1], in assay [2], in assay [3], in assay [4], in assay [5] and in assay [6] was “inactive” in each case.
Consider `CCCCC(CC)COC(=O)c1ccccc1C(=O)O` (stereo unspecified), for which the Potency entry in assay [1], in assay [2], in assay [3], in assay [4], in assay [5] and in assay [6] was “inactive” throughout.
Consider `O=C1CCCc2c(O)cccc21`, for which the Potency entry in assay [1], in assay [2], in assay [3], in assay [4], in assay [5] and in assay [6] was “inactive” in each case.
As for `CCc1cc(S(=O)(=O)O)c2cc(C(C)C)cccc1-2`, the Potency result in assay [1], in assay [2], in assay [3], in assay [4], in assay [5] and in assay [6] was “inactive” throughout.
As for `O=C(O)[C@@H](O)[C@H](O)[C@H](O)[C@@H](O)C(=O)O`, the Potency entry in assay [1], in assay [2], in assay [3], in assay [4], in assay [5] and in assay [6] was “inactive” each time.
With `Cc1ccc(O)cc1`, the Potency result in assay [1], in assay [2], in assay [3], in assay [4], in assay [5] and in assay [6] was “inactive” in each case.
For the compound `O=C(CCCCC(=O)Nc1c(I)cc(I)c(C(=O)O)c1I)Nc1c(I)cc(I)c(C(=O)O)c1I`, the Potency entry in assay [1], in assay [2], in assay [3], in assay [4], in assay [5] and in assay [6] was “inactive” throughout.
Turning to `O=C(NN1CCCC1)NS(=O)(=O)c1ccc(Cl)cc1`, the Potency result in assay [1], in assay [2], in assay [3], in assay [4], in assay [5] and in assay [6] was “inactive” each time.
`COC(=O)c1cc(Cl)c(NC(C)=O)cc1OC`: the Potency entry in assay [1], in assay [2], in assay [3], in assay [4], in assay [5] and in assay [6] was “inactive” throughout.
Regarding `N#CC1(c2ccc(F)cc2)CCC(=O)CC1`, the Potency entry in assay [1], in assay [2], in assay [3], in assay [4], in assay [5] and in assay [6] was “inactive” in each case.
Consider `CCN(CC)CC(=O)Oc1ccc(NC(C)=O)cc1`, for which the Potency entry in assay [1], in assay [2], in assay [3], in assay [4], in assay [5] and in assay [6] was “inactive” throughout.
In the case of `COc1cc(C=O)ccc1O`, the Potency result in assay [1], in assay [2], in assay [3], in assay [4], in assay [5] and in assay [6] was “inactive” each time.
For the compound `Nc1ccc(C(=O)N2CC3CC(CN(Cc4ccccc4)C3)C2)cc1`, the Potency result in assay [1], in assay [2], in assay [3], in assay [4], in assay [5] and in assay [6] was “inactive” each time.
`COc1ccc2nc(SCc3ncc(C)c(OC)c3C)[nH]c2c1`: the Potency entry in assay [1], in assay [2], in assay [3], in assay [4], in assay [5] and in assay [6] was “inactive” each time.
For the compound `Cc1cc2nc3ccc(=[N+](C)C)cc-3sc2cc1N`, the Potency is 3.89 µM (active) in assay [1]; 4.73 µM (active) in assay [2]; 13.3 µM (active) in assay [3]; 15 µM (active) in assay [5]; 5.96 µM (active) in assay [6]. Moreover, the Potency result in assay [4] was “inactive”.
Turning to `O=C(CCOCCOCCOCCOCCC(=O)Nc1c(I)cc(I)c(C(=O)O)c1I)Nc1c(I)cc(I)c(C(=O)O)c1I`, the Potency result in assay [1], in assay [2], in assay [3], in assay [4], in assay [5] and in assay [6] was “inactive” in each case.

These data come from PubChem BioAssay (NCATS).
